In ChEMBL document CHEMBL1157539, “Thousands of chemical starting points for antimalarial lead identification” (Nature, 2010):

How the values were obtained:
Assay type in all cases: functional
[1] = test system: Plasmodium falciparum; test: GSK_TCMDC: Inhibition of Plasmodium falciparum 3D7 in whole red blood cells, using parasite LDH activity as an index of growth. Test compounds present at 2uM
[2] = test system: Plasmodium falciparum; test: GSK_TCMDC: Inhibition of Plasmodium falciparum Dd2 in whole red blood cells, using parasite LDH activity as an index of growth. Test compounds present at 2uM
[3] = test system: HepG2; test: GSK_TCMDC: Percent inhibition of human HepG2 cell line. Test compounds present at 10uM.

SMILES	Inhibition [1] [%]	Inhibition [2] [%]	Inhibition [3] [%]
CC12CC3CC(C)(C1)CC(Nc1nc(N4CCOCC4)nc4ccccc14)(C3)C2	95	14	31
N[C@@H](Cc1ccc(O)cc1)C(=O)NC(c1ccccc1)c1c(O)ccc2ccccc12.O=C(O)C(F)(F)F (some centres undefined)	95	95	6
COc1ccc(CN2CCC(CNCCc3c(Cl)cccc3Cl)CC2)cc1.O=C(O)C(F)(F)F	98	69	45
CC(C)(CNC(=O)C1CCN(CC2CCCCC2)CC1)c1nc(-c2ccc(Cl)c(O)c2)c(-c2ccncc2)[nH]1.Cl	98	31	0
CC(C)CN1CCN(c2nc(C#N)c3c(c2C(=S)NC2CCCCC2)CC(C)(C)OC3)CC1	100	99	0
O=C(Nc1ccc(-c2ccc(-c3nc4ccccc4[nH]3)cc2)cc1)Nc1ccc(Cl)c(Cl)c1	100	100	68
COC(=O)c1ccc(OCC(C)NCC(O)c2cccc(C(F)(F)F)c2)cc1.O=C(O)/C=C/C(=O)O (centres undefined)	94	81	6
O=C(NCc1cccc(F)c1)Nc1cccc(-c2cccc(-c3nc4cc(C(F)(F)F)ccc4[nH]3)c2)c1	93	32	55
CC(C)Oc1cccc(-c2ccc(C(=O)NCC3CCCN(Cc4cccc(C(F)(F)F)c4)C3)s2)c1.O=C(O)C(F)(F)F (centres undefined)	91	28	10
CC(=O)c1ccc(-c2ccc(C(=O)NCCCCN3CCC(c4ccc5c(c4O)CCCC5)CC3)cc2)cc1	100	83	87
Cl.N=c1n(CCN2CCCC2)c2ccccc2n1CC(O)c1ccc(Cl)c(Cl)c1 (centres undefined)	100	6	36
COc1ccc2nc(C)cc(N/N=C/c3ccc([N+](=O)[O-])o3)c2c1	100	100	18
O=C(/C=C/c1ccc(Cl)c(Cl)c1)NCCCCCN1CCCC(CNC(=O)c2sc3ccccc3c2Cl)C1 (centres undefined)	98	0	42
OC(c1cccc2ccccc12)C1CN(CCc2ccccc2)CCC1(O)c1ccccc1 (centres undefined)	99	100	0
Cc1cc(CN2CCC(N3CC(c4ccccc4)(c4ccccc4)OCC3=O)C2)ccc1O.O=C(O)C(F)(F)F (centres undefined)	89	52	3
CCc1cn2c3c(cc(C(=O)N[C@@H](Cc4ccccc4)[C@H](O)CNCCOC)cc13)N(C)S(=O)(=O)CC2.O=CO	98	56	7
COc1ccc(C(=O)CCc2ccc(O)cc2)cc1	96	90	0
CCc1cn2c3c(cc(C(=O)N[C@@H](Cc4ccccc4)[C@H](O)CNC4CCCC4)cc13)N(C)S(=O)(=O)CC2	100	99	6
CC(C)(C)OC(=O)Nc1cccc(-c2csc(NC(=N)N)n2)c1	97	83	4
CN1CCC(N(C)C(=O)C=Cc2cn(-c3ccccc3)nc2-c2cc3ccccc3o2)CC1.Cl	92	5	38

SMILES	Inhibition [1] [%]	Inhibition [2] [%]	Inhibition [3] [%]
CCCCCCCNCc1c(O)ccc2c(CNCCCCCCC)c(O)ccc12.Cl	100	99	29
COc1ccc2nccc(N3CCC(CCNCc4cc5c(cn4)OCCO5)CC3)c2c1.Cl	100	99	26
O=C(NCc1ccc(F)cc1)c1cnc(N2CCN(c3ccncc3)CC2)c(Cl)c1.O=C(O)C(F)(F)F	98	44	30
CCN(CCNC(=O)Nc1cc(C(F)(F)F)cc(C(F)(F)F)c1)c1cccc(C)c1	98	100	0
O=C(Nc1cccc(-c2nn3ccccc3c2-c2ccnc(Nc3ccc(C(=O)N4CCOCC4)cc3)n2)c1)c1c(F)cccc1F	99	97	72
C=C(NC(=O)c1cc(C)cc(C)c1)C(=O)OC	95	0	21
COc1c(CNCCCCCCNCc2cc(Cl)c3ccccc3c2OC)cc(Cl)c2ccccc12.CS(=O)(=O)O	96	45	100
O=C(Nc1ccccc1)N(Cc1ccccc1-c1cccc(CNCc2ccc3c(c2)OCO3)c1)C1CCN(Cc2ccccc2)CC1.O=C(O)C(F)(F)F	100	64	35
Cc1cc(-c2ccc(NC(=O)N3CCc4cc(Br)c(N5CCN(C)CC5)cc43)cc2)ccc1C#N	99	56	100
Cc1ccc(-c2nc(N3CCN(C(=O)c4ccco4)CC3)c3ccccc3n2)cc1	90	75	0
COc1ccc(CNC2CCN(C)CC2)cc1-c1ccc(S(=O)(=O)NCCc2ccccn2)c(C)c1.O=C(O)C(F)(F)F	96	91	7
OCCCCCCNc1nc(NCc2ccccc2-c2ccc(C(F)(F)F)cc2)nc(N2CCNCC2)n1	89	16	13
CCNc1cc(C(=O)N[C@@H](Cc2ccccc2)[C@H](O)CNCCC(C)(C)C)c(F)c(N2CCCCS2(=O)=O)c1.O=CO	98	93	2
Cc1cc(CN2CCCC(OC(c3ccc(F)cc3)c3ccc(F)cc3)C2)ccc1O (centres undefined)	89	82	28
c1cncc(Oc2ccc(Nc3ccnc4cc(-c5cccc(CNCCN6CCOCC6)c5)ccc34)cc2)c1	100	99	14
O=C(Nc1cccc(F)c1)N(Cc1ccc(-c2ccc(CN3CCNCC3)cc2)cc1)C1CCN(Cc2ccccc2)CC1.O=C(O)C(F)(F)F	100	53	18
COc1ccccc1NC(=O)Nc1ccc(-c2ccc(-c3nc4cc(C(F)(F)F)ccc4[nH]3)cc2)cc1	100	61	52
FC(F)(F)c1ccc(CNC2CCN(CC3CCCCC3)CC2)cc1.O=C(O)C(F)(F)F	87	5	4
Cc1cc(N/N=C/c2cccc([N+](=O)[O-])c2)c2ccc(C(F)(F)F)cc2n1	100	51	2
CC(CCc1ccccc1)NCC(O)c1ccc2c3c(cccc13)S(=O)(=O)N2C.Cl (centres undefined)	99	99	16

SMILES	Inhibition [1] [%]	Inhibition [2] [%]	Inhibition [3] [%]
CCOC(=O)c1nc(-c2cc(Cl)nc(Cl)c2)[nH]c1NC(=S)NCCCN1CCOCC1	89	71	13
Cl.O=C(Nc1ccncc1)Nc1ccc2c(c1)CCN(C1CCC1)CC2	87	4	0
CCOC(=O)c1cnc2c(C(F)(F)F)cccc2c1Nc1ccc(O)cc1	96	67	0
O=C(Nc1ccc(C(F)(F)F)cc1)c1cccc(S(=O)(=O)NC2CCN(CC3CCCCC3)C2)c1.O=C(O)C(F)(F)F (centres undefined)	98	10	32
Cc1cccc2nc(-c3cccc(-c4ccc(NC(=O)NCc5ccccc5)cc4)c3)[nH]c12	100	47	35
O=C(NC1CCN(Cc2ccccc2O)C1)c1cccc(C(F)(F)F)c1.O=C(O)C(F)(F)F (centres undefined)	98	62	0
CN1CCCC(CN2CCN(Cc3ccc(-c4ccc(-c5nc6ccccc6[nH]5)s4)cc3)CC2)C1.O=C(O)C(F)(F)F (centres undefined)	100	100	57
Cc1cccc2nc(-c3ccc(-c4ccc(CNCc5cnn(-c6ccccc6)n5)cc4)s3)[nH]c12.O=C(O)C(F)(F)F	97	48	16
O=C(Nc1ccc(-c2nc3cc4ccccc4cc3[nH]2)cc1)c1cccc(Br)c1	100	89	50
O=C(Nc1ccc(Cl)cc1)N(CC1CC2CCC(C1)N2Cc1ccc(C(F)(F)F)cc1)c1ccc(N2CCOCC2)c(F)c1 (centres undefined)	85	36	31
CC(Cc1ccc(CN2CCN(Cc3ccccc3)CC2)cc1)NCC(O)c1cccc(C(F)(F)F)c1.Cl (centres undefined)	97	98	51
O=C(NC1CCCCC1)N(Cc1ccc(-c2cccc(CNC3CCCC3)c2)cc1)C1CCN(Cc2ccccc2)CC1.O=C(O)C(F)(F)F	95	59	52
O=C(O)C(F)(F)F.O=[N+]([O-])c1cccc(CNCC2CCN(Cc3ccc(C(F)(F)F)cc3)CC2)c1	100	23	7
COc1ccc(CNCc2ccc(-c3ccc(-c4nc5cc(C(F)(F)F)ccc5[nH]4)cc3)cc2)cc1.O=C(O)C(F)(F)F	100	99	75
CC(=O)Nc1ccc(C(=O)Nc2cccc(-c3ccc(-c4nc5cc(C(F)(F)F)ccc5[nH]4)cc3)c2)cn1	100	100	46
CCOC(=O)c1ccc(NC(=O)Nc2cccc(-c3ccc(-c4nc5cccc(C)c5[nH]4)s3)c2)cc1	100	99	44
COc1ccc2nccc(N3CCC(NCc4ccc5c(n4)NC(=O)CS5)CC3)c2n1	100	63	14
Cc1noc(C)c1-c1cccc(CNCc2ccc(-c3ccc(-c4nc5cc(F)ccc5[nH]4)s3)cc2)c1.O=C(O)C(F)(F)F	100	93	45
